Screening results as filed in PubChem.
Sm TGR block: S. mansoni TGR enzyme inhibition; purified TGR, DTNB reduction, TNB absorbance 405 nm; Potency, µM (top dose mostly 114 µM), usual class: inhibitors; 360,000 compounds, 3% hits; Q962Y6; also: nearly all actives have a fitted effect of over 60% in size
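TGR 20 nM + NADPH 100 uM (dispensed conc.), cpd preinc 15 min RT; start with NADPH (500 uM addition) then DTNB (15 mM addition). Kinetic TNB absorbance, 405 nm filter. Four-parameter Hill fit across titration.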
SARS PLpro yeast: SARS-CoV PLP inhibition in yeast. 330,000 compounds, 0.19% hits. Potency, µM (series often up to 32.9 µM), usual class: activators. S. cerevisiae expressing SARS-CoV PLpro, growth rescue; calls by dose curve; also: nearly all actives have a fitted effect of over 55% in size
TbPYK inhibitor: T. brucei pyruvate kinase inhibition; Q57TT1; TbPYK enzyme, Kinase-Glo Plus ATP luminescence, 45 min; Potency, µM (doses to about 76.8 µM), most hits filed as inhibitors; 410,000 compounds, 0.12% hits; also: nearly all actives have a fitted effect of over 50% in size
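Activity of T. brucei pyruvate kinase was followed by Kinase-Glo Plus luminescence after the enzyme reacted 45 min at room temperature with 130 uM ADP (final) and substrate. Test compounds were added before ADP at multiple concentrations.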
RE007 growth inh: less growth of the S. pombe RE007 Vpr strain. Potency, µM (titrated, usually from 92.2 µM), most hits filed as inhibitors. S. pombe RE007 Vpr strain, BacTiter-Glo ATP luminescence, 24 h. 360,000 compounds, 0.21% hits. AID 651644; active = well fitted falling curve with a large enough effect; inconclusive = small, poorly fitted or top-dose-only effect; inactive = no such curve, though single readings can be large or run the other way; also: nearly all actives have a fitted effect of over 50% in size
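Fission yeast RE007 carrying one integrated HIV-1 vpr copy, seeded at OD 0.01 in PMG+AL medium with 23 nL pinned compound. Grown 24 h at 30 degrees; viability read by BacTiter-Glo luminescence after 5 min.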
NS1 inh: influenza NS1 inhibition; AID 2326; 270,000 compounds, 0.4% hits; Potency, µM (doses to about 46.1 µM); calls by dose curve; also: actives are rising curves; nearly all actives have a fitted effect of over 50% in size
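A cell-based growth assay was used: compounds that relieve NS1-induced slow growth of budding yeast raise OD600. Assay medium was yeast nitrogen base with ammonium sulphate and -URA supplement, pH 6.0, with 2% galactose.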
LmPK inh: inhibitors of Leishmania mexicana pyruvate kinase | purified LmPK, Kinase-Glo ATP luminescence, 1 h | Potency, µM (titrated, usually from 57.5 µM), usual class: inhibitors | Q27686 | 290,000 compounds, 0.37% hits | AID 1721
Target sequence (Q27686 whole entry, looked up): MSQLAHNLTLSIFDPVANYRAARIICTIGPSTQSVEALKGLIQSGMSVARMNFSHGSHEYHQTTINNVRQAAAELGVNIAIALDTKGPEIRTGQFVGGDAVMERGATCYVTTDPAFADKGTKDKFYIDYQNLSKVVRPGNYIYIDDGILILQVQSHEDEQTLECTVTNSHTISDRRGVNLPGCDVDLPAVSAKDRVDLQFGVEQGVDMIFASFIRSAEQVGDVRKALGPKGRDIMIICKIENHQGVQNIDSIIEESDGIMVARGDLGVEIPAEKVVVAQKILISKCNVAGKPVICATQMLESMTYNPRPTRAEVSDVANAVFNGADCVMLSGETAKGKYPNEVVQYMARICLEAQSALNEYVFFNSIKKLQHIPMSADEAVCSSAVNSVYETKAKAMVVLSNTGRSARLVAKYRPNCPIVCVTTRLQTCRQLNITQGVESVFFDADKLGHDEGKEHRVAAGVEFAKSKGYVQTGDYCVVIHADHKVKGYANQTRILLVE
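Purified LmPK (0.1 nM) converted ADP (0.1 mM) to ATP with PEP (0.5 mM) in imidazole buffer pH 7.2 with KCl and MgCl2, 1 h at room temperature. ATP was read by Kinase-Glo luminescence; data normalized to uninhibited and no-enzyme controls.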
Large screens that a line does not name were inactive. Hits are enriched below; roughly 3.3% of the tested compounds scored in any of these assays. Unless noted, calls follow the shape of the dose curve; as a rule, active = well fitted curve in the direction sought with a large enough effect; inconclusive = small, poorly fitted or top-dose-only effect, or another doubt; inactive = no such curve, though single readings can be large; an effect the other way counts as inactive or inconclusive.

Cc1cccc(C)c1NC(=S)NCc1ccncc1	Sm TGR block 28.2µM
Cc1cccc(-c2ccc3ncnc(N(C)Cc4ccco4)c3c2)c1	none (no result: TbPYK inhibitor, RE007 growth inh, NS1 inh, LmPK inh)
COCCNc1cc(N2CCN(C3CCCCC3)CC2)c2noc3c2c1C(=O)c1ccccc1-3	none (no result: SARS PLpro yeast, RE007 growth inh, NS1 inh, LmPK inh)
COc1cc2c(C(=O)N3CCN(c4ccc(F)cc4)CC3)cn(CC(C)C)c(=O)c2cc1OC	none (no result: SARS PLpro yeast, RE007 growth inh, NS1 inh, LmPK inh)
CCCc1cnc2c(c1SCC(=O)N1CCC(C)CC1)c(=O)n(C)c(=O)n2C	none (no result: SARS PLpro yeast, RE007 growth inh, NS1 inh, LmPK inh)
NC(=O)N/N=C/c1c(Sc2nnnn2-c2ccccc2)nc2ccccn2c1=O	Sm TGR block 3.98µM
Cc1ccc2nc(COc3ccccc3NC(=O)c3ccc(F)cc3)cc(=O)n2c1	none (no result: SARS PLpro yeast, RE007 growth inh, NS1 inh, LmPK inh)
COCCNC(=O)c1nn(-c2ccc(C)cc2)c(=O)n(C)c1=O	none (no result: SARS PLpro yeast, RE007 growth inh, NS1 inh, LmPK inh)
Cc1ccc(-c2nc3c(c(=O)[nH]c(=O)n3Cc3ccccc3)n2Cc2ccccc2)o1	Sm TGR block 18µM (no result: NS1 inh)
COc1ccc(S(=O)(=O)n2nc(OC(C)=O)cc2N(C(C)=O)C(C)=O)cc1	Sm TGR block 22µM
Cc1nc2c(=O)n(C)c(=O)n(C)c2nc1Cl	Sm TGR block 6.31µM
Cn1nccc1CNC(=O)c1c(Cl)cnn1C	none (no result: RE007 growth inh)
Cc1ccccc1CN1C(=O)CS/C1=N/N=C/c1ccco1	Sm TGR block 11.2µM
Cc1nc(C#N)c(N/N=C/c2c(F)cccc2Cl)o1	SARS PLpro yeast 11µM
O=C(O)/C=C/C(O)c1ccc(Cl)cc1 (stereo unspecified)	Sm TGR block 25.1µM (no result: SARS PLpro yeast, LmPK inh)
CN1CCC[C@@H]1c1cccnc1.O=C(O)c1ccccc1O.O=C([OH2+])c1ccccc1O.O=C([OH2+])c1ccccc1O.O=C([OH2+])c1ccccc1O.[Cu]	none (no result: Sm TGR block, SARS PLpro yeast, TbPYK inhibitor, RE007 growth inh, LmPK inh)
C/C(=N/O)c1no[n+]([O-])c1/C(C)=N\O	Sm TGR block 7.08µM
O=C(NC(=S)Nc1ccc(CN2CCCCC2)cc1)c1ccco1	none (no result: Sm TGR block)
O=C(CSc1nnc(-c2ccc(Cl)cc2)n1Cc1ccco1)c1cccs1	Sm TGR block 28µM
COc1ccc(S(=O)(=O)N2CCN(C(=O)/C=C/c3ccco3)CC2)cc1	Sm TGR block 8.91µM (no result: NS1 inh, LmPK inh)
COc1ccccc1NC(=O)C(C)Sc1nnc2ccc3ccccc3n12 (stereo unspecified)	Sm TGR block inconclusive (no result: SARS PLpro yeast, RE007 growth inh, NS1 inh, LmPK inh)
O=C1C(Cc2ccccc2)S/C(=N/N=C/c2ccco2)N1c1ccccc1 (stereo unspecified)	Sm TGR block inconclusive
CC(=O)c1cccc(S(=O)(=O)NCC(C)(C)N2CCOCC2)c1	Sm TGR block 39.8µM
CCOC(=O)c1ccccc1NC(=O)c1sc2nc3n(c(=O)c2c1C)CCCC3	Sm TGR block 45µM (no result: SARS PLpro yeast, RE007 growth inh, NS1 inh, LmPK inh)
O=[N+]([O-])c1ccc(Sc2ncc3ccccn23)nc1	Sm TGR block 45µM
Cn1ncc(Cl)c1C(=O)NCc1ccco1	Sm TGR block 17.8µM
CCc1ccc(NC(=O)CC2C(=O)N(c3cccc(OC)c3)C(=O)N2Cc2ccc(F)cc2)cc1 (stereo unspecified)	none (no result: SARS PLpro yeast, RE007 growth inh, NS1 inh, LmPK inh)
CCOc1ccc2nc(NC(=O)c3ccccn3)sc2c1	RE007 growth inh 14µM, LmPK inh inconclusive
Fc1ccc(-c2c[nH]c(=S)n2Cc2ccccc2)cc1	TbPYK inhibitor inconclusive, LmPK inh 3.5µM (no result: NS1 inh)
COC(=O)Cc1ccc(NC(=S)NC2CC2)cc1	Sm TGR block 45µM
O=C1ON=C(c2ccccc2)/C1=C\c1ccco1	Sm TGR block 25µM
COc1ccc2c3c(c(=O)oc2c1)C1O[C@](c2ccsc2)(Cc2cc(C#N)ccc21)O3	Sm TGR block 6.3µM (no result: TbPYK inhibitor, RE007 growth inh)
COC(=O)C1=CO[C@@H](C)[C@H]2CN3CCc4c([nH]c5ccccc45)[C@@H]3C[C@H]12	none (no result: SARS PLpro yeast, NS1 inh, LmPK inh)
Fc1ccc(-c2nn(-c3ccccc3)cc2CNCc2ccccc2)cc1	none (no result: Sm TGR block)
